Results published in PubChem BioAssay (NCATS).
Results filed as inconclusive are left out. A call without a number means that no potency is given here. Calls of active or inactive are those of the source. Calls follow the shape of the dose curve; as a rule, active = well fitted curve in the direction sought with a large enough effect; inconclusive = small, poorly fitted or top-dose-only effect, or another doubt; inactive = no such curve, though single readings can be large; an effect the other way counts as inactive or inconclusive.

Experiments:
[1] = Quantitative High-Throughput drug screen in 47 multiple myeloma cell lines against the NCATS MIPE library collection: MOLP8_DSMZ cell viability assay (AID 1918977); conditions: MOLP8 myeloma viability, CellTiter-Glo ATP luminescence, 48 h; series mostly up to 45.8 µM; also: nearly all actives have a fitted effect of over 45% in size
Outline: (§1)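 Myeloma cells (500/well) treated with MIPE 4.0 compounds for 48 h at 37 °C, 5% CO2. Viability read as ATP via CellTiter-Glo luminescence after 5 min at RT; DMSO-only wells = 100%, media-only = 0% viability.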

[2] = Quantitative High-Throughput drug screen in 47 multiple myeloma cell lines against the NCATS MIPE library collection: NCIH929_DSMZ cell viability assay (AID 1918978); conditions: NCI-H929 myeloma viability, CellTiter-Glo ATP, 48 h; series mostly up to 45.8 µM; also: nearly all actives have a fitted effect of over 35% in size; also: potency is read from the fitted curve at half-maximal effect
Outline: as §1

[3] = Quantitative High-Throughput drug screen in 47 multiple myeloma cell lines against the NCATS MIPE library collection: OCIMY1_PLB cell viability assay (AID 1918979); conditions: OCI-MY1 myeloma viability, CellTiter-Glo ATP, 48 h; series mostly up to 45.8 µM; also: nearly all actives have a fitted effect of over 35% in size; also: potency is read from the fitted curve at half-maximal effect
Outline: as §1

[4] = Quantitative High-Throughput drug screen in 47 multiple myeloma cell lines against the NCATS MIPE library collection: MM1R_ATCC cell viability assay (AID 1918981); conditions: MM1R multiple myeloma cells, CellTiter-Glo viability, 48 h; series mostly up to 45.8 µM; also: nearly all actives have a fitted effect of over 35% in size; also: potency is read from the fitted curve at half-maximal effect
Outline: as §1

[5] = Quantitative High-Throughput drug screen in 47 multiple myeloma cell lines against the NCATS MIPE library collection: LP1_DSMZ cell viability assay (AID 1918982); conditions: LP1 myeloma viability, CellTiter-Glo ATP luminescence, 48 h; series mostly up to 45.8 µM; also: nearly all actives have a fitted effect of over 35% in size; also: potency is read from the fitted curve at half-maximal effect
Outline: as §1

[6] = Quantitative High-Throughput drug screen in 47 multiple myeloma cell lines against the NCATS MIPE library collection: KMS28PE_JCRB cell viability assay (AID 1918983); conditions: KMS28PE multiple myeloma viability, CellTiter-Glo ATP, 48 h; series mostly up to 45.8 µM; also: nearly all actives have a fitted effect of over 35% in size; also: potency is read from the fitted curve at half-maximal effect
Outline: as §1

[7] = Quantitative High-Throughput drug screen in 47 multiple myeloma cell lines against the NCATS MIPE library collection: MM1S_ATCC cell viability assay (AID 1918980); conditions: MM1S myeloma viability, CellTiter-Glo ATP luminescence, 48 h; series mostly up to 45.8 µM; also: nearly all actives have a fitted effect of over 45% in size; also: potency is read from the fitted curve at half-maximal effect
Outline: as §1

| SMILES | Potency [1] | Potency [2] | Potency [3] | Potency [4] | Potency [5] | Potency [6] | Potency [7] |
| --- | --- | --- | --- | --- | --- | --- | --- |
| NC[C@H]1O[C@H](O[C@@H]2[C@@H](O)[C@@H](O[C@H]3O[C@H](CO)[C@@H](O)[C@H](N)[C@@H]3O)[C@H](N)C[C@@H]2N)[C@H](O)[C@@H](O)[C@H]1O | inactive | inactive | inactive | inactive | inactive | inactive | – |
| CNC1[C@H](O)C(O[C@@H]2C(O)C(O[C@H]3O[C@H]([C@@H](C)NC)CC[C@H]3N)[C@@H](N)C[C@H]2N)OC[C@]1(C)O (some centres not stated) | inactive | inactive | inactive | inactive | inactive | – | – |
| CCN1CCN(c2ccc(Nc3cc(N(C)C(=O)Nc4c(Cl)c(OC)cc(OC)c4Cl)ncn3)cc2)CC1 | – | inactive | inactive | – | – | – | – |
| CN1CC(=O)N2C(Cc3c([nH]c4ccccc34)[C@H]2c2ccc3c(c2)OCO3)C1=O (some centres not stated) | inactive | inactive | inactive | inactive | – | inactive | – |
| CC[C@H](C=C[C@@H](C)[C@H]1CC[C@H]2[C@@H]3CC=C4C[C@@H](O)CC[C@]4(C)[C@@H]3CC[C@]12C)C(C)C | – | inactive | inactive | inactive | inactive | – | inactive |
| OC[C@H]1O[C@@H](OCCc2ccc(O)cc2)[C@H](O)[C@@H](O)[C@H]1O | inactive | – | inactive | inactive | inactive | – | 20.9 µM (active) |
| CC(=O)O[C@]1(C(C)=O)CC[C@H]2[C@@H]3C=C(Cl)C4=CC(=O)[C@@H]5C[C@H]5[C@]4(C)[C@@H]3CC[C@@]21C | – | 9.35 µM (active) | inactive | – | – | – | 7.43 µM (active) |
| O=C(Nc1cccc2c(=O)cc(-c3nn[nH]n3)oc12)c1ccc(OCCCCc2ccccc2)cc1 | inactive | – | – | 26.4 µM (active) | – | – | – |
| COc1cc(CNC(=O)CCCCC=CC(C)C)ccc1O | – | 18.7 µM (active) | inactive | inactive | inactive | – | inactive |
| CNC(=O)c1cc(COc2nnc(Nc3ccc(Cl)cc3)c3ccoc23)ccn1 | – | inactive | 23.5 µM (active) | – | – | – | inactive |
| O=C(Nc1ccccc1)Nc1ccc(-c2ccc(C(=O)[C@H]3CCC[C@H]3C(=O)O)cc2)cc1 | – | inactive | inactive | – | inactive | – | 26.4 µM (active) |
| COc1ccnc(CS(=O)c2nc3ccc(OC(F)F)cc3[nH]2)c1OC (configuration not stated) | inactive | 18.7 µM (active) | inactive | inactive | inactive | inactive | – |
| COC(=O)N1CCN(Cc2cccc(NC(=O)Nc3ccc(C)nc3)c2F)CC1 | inactive | – | inactive | – | 16.6 µM (active) | – | – |
| CCOC(=O)[C@H]1O[C@H]1C(=O)N[C@@H](CC(C)C)C(=O)NCCC(C)C | inactive | inactive | – | inactive | inactive | – | – |
| C#CCN(C)CC1=Cc2ccccc2Oc2ccccc21 | inactive | inactive | inactive | – | – | 18.7 µM (active) | – |
| CCNC(=O)CCCC=CC[C@@H]1[C@H](C=CC(O)CCc2ccccc2)[C@@H](O)C[C@@H]1O (some centres not stated) | – | inactive | inactive | 26.4 µM (active) | inactive | inactive | 5.9 µM (active) |
| O=C(O)c1nc(=O)[nH]c(=O)[nH]1 | – | – | – | inactive | – | 11.5 µM (active) | inactive |
| Cc1cnc(-c2cc(N3CCN(C(=O)CCS(C)(=O)=O)CC3)ncc2Cl)c(C)c1 | – | – | – | 18.7 µM (active) | inactive | inactive | – |
| Nc1[nH]nc2nnc(-c3c(-c4ccccc4)nn4ccccc34)cc12 | – | 3.72 µM (active) | – | 23.5 µM (active) | inactive | – | – |
| Cc1ccccc1C(C(=O)NC1CCCCC1)N(C(=O)CNc1ccc(C#N)cc1)c1cccc(F)c1 (configuration not stated) | – | – | – | – | inactive | inactive | inactive |
| CCOC(=O)[C@@H](N)CCC(=O)N[C@@H](CSCc1ccccc1)C(=O)N[C@@H](C(=O)OCC)c1ccccc1 | – | – | – | – | – | inactive | – |
| CC[C@H](C)n1cc(C)c2c(C(=O)NCc3c(C)cc(C)[nH]c3=O)cc(-c3ccc(N4CCNCC4)nc3)cc21 | – | – | 26.4 µM (active) | – | 23.5 µM (active) | – | 0.935 µM (active) |
| Fc1ccc(C(c2ccc(F)cc2)N2CCN(CC=Cc3ccccc3)CC2)cc1 | – | 18.7 µM (active) | inactive | – | 16.6 µM (active) | inactive | – |
| Cc1ccc(NC(=O)c2cccc(N(C)C)c2)cc1NC(=O)c1ccc(O)cc1 | – | 0.118 µM (active) | – | 4.18 µM (active) | – | – | 0.418 µM (active) |
| N#Cc1c(N(CC(=O)O)CC(=O)O)sc(C(=O)O)c1CC(=O)O | – | 26.4 µM (active) | – | – | inactive | inactive | – |

| SMILES | Potency [1] | Potency [2] | Potency [3] | Potency [4] | Potency [5] | Potency [6] | Potency [7] |
| --- | --- | --- | --- | --- | --- | --- | --- |
| CCCCCCCCCCCCCC(=O)N[C@H](CO)[C@H](O)c1ccc([N+](=O)[O-])cc1 | – | 23.5 µM (active) | inactive | 18.7 µM (active) | – | 16.6 µM (active) | – |
| CC(C)(F)C[C@H](N[C@@H](c1ccc(-c2ccc(S(C)(=O)=O)cc2)cc1)C(F)(F)F)C(=O)NC1(C#N)CC1 | – | inactive | – | inactive | inactive | – | inactive |
| NC(N)=Nc1nc(CSCCC(N)=NS(N)(=O)=O)cs1 | – | 8.33 µM (active) | – | 23.5 µM (active) | inactive | inactive | 9.35 µM (active) |
| COc1ccc2c(c1)CC[C@H]1[C@@H]2CC[C@]2(C)[C@@H](NCCCCCCN3C(=O)C=CC3=O)CC[C@H]12 | – | – | inactive | – | – | inactive | – |
| CN[C@H]1[C@@H](O[C@@H]2[C@H](O[C@@H]3[C@@H](O)[C@@H](O)[C@@H](N=C(N)N)[C@@H](O)[C@@H]3N=C(N)N)O[C@H](C)[C@@]2(O)C=O)O[C@@H](CO)[C@@H](O)[C@H]1O | – | inactive | – | inactive | inactive | inactive | – |
| O=C1Nc2ccc(I)cc2C1=Cc1cc(Br)c(O)c(Br)c1 | – | – | inactive | inactive | – | – | – |
| C[C@]12CCC3=C4CCC(=O)C=C4CC[C@@H]3[C@H]1CC[C@@]2(O)CC#N | – | – | inactive | – | inactive | inactive | – |
| C[C@H]1O[C@@H](n2cc(F)c(=O)[nH]c2=O)[C@H](O)[C@H]1O | – | – | inactive | 14.8 µM (active) | – | inactive | – |
| O=C(NCCCCN1CCOCC1)c1cc2ccccc2o1 | – | – | inactive | inactive | inactive | inactive | – |
| Cc1cc2c(cc1C1(c3ccc(C(=O)O)cn3)CC1)C(C)(C)CCC2(C)C | – | – | 0.0015 µM (active) | 6.62 µM (active) | – | – | inactive |
| C=CC(=O)Nc1cccc(Sc2nc(Nc3ccc(N4CCN(C)CC4)cc3)ncc2Cl)c1 | – | – | – | – | – | – | 18.7 µM (active) |
| C[C@@H]1[C@H](O)[C@@H](C)C=CC=CC=CC=CC=CC=CC=C[C@H](O[C@@H]2O[C@H](C)[C@H](O)[C@H](N)[C@@H]2O)C[C@@H]2O[C@](O)(C[C@@H](O)C[C@@H](O)[C@H](O)CC[C@@H](O)C[C@@H](O)CC(=O)O[C@H]1C)C[C@H](O)[C@@H]2C(=O)O | – | inactive | – | 16.6 µM (active) | – | inactive | 0.833 µM (active) |
| CN(C)CCN(Cc1ccc(Cl)cc1)c1ccccn1 | – | 10.5 µM (active) | – | inactive | inactive | 5.9 µM (active) | 16.6 µM (active) |
| CCNC(=O)[C@H]1O[C@@H](n2cnc3c(N)nc(NCCc4ccc(CCC(=O)O)cc4)nc32)[C@H](O)[C@H]1O | – | 0.332 µM (active) | – | 0.0526 µM (active) | – | – | 0.332 µM (active) |
| CCC[C@@H](NC(=O)[C@@H]1[C@H]2CCC[C@@H]2CN1C(=O)[C@@H](NC(=O)[C@@H](NC(=O)c1cnccn1)C1CCCCC1)C(C)(C)C)C(=O)C(=O)NC1CC1 | – | inactive | – | 18.7 µM (active) | – | 16.6 µM (active) | – |
| O=C(O)C1=CC(O)C(O)[C@H](O)C1 (some centres not stated) | – | – | inactive | inactive | inactive | inactive | inactive |
| O=C(O)CCNc1cc(N2CCc3ccccc3CC2)nc(-c2ccccn2)n1 | – | inactive | inactive | 16.6 µM (active) | inactive | – | – |
| N#CC1(c2cccc(C(=O)Nc3cc(Oc4ccc5nc(NC(=O)C6CC6)sc5n4)ccc3F)c2Cl)CC1 | – | 6.62 µM (active) | 0.332 µM (active) | 14.8 µM (active) | – | – | – |
| CN1c2ccccc2C(=O)N2CCc3c([nH]c4ccccc34)C21 (configuration not stated) | – | – | inactive | inactive | inactive | inactive | 10.5 µM (active) |
| CCNC(=O)c1noc(-c2cc(C(C)C)c(O)cc2O)c1-c1ccc(CN2CCOCC2)cc1 | – | 0.0418 µM (active) | – | – | – | – | 0.0332 µM (active) |
| CNc1nc(-c2ccc3c(N)n[nH]c3c2)cc(N2C[C@@H](C(=O)NC3CCCCC3)CC[C@@H]2C)n1 | – | – | 18.7 µM (active) | 18.7 µM (active) | 2.64 µM (active) | – | 16.6 µM (active) |
| CN(CC=CC#CC(C)(C)C)Cc1cccc2ccccc12 | – | inactive | – | – | – | inactive | inactive |
| C[C@@H](NC(=O)c1ncnc(N)c1Cl)c1ncc(C(=O)Nc2cc(C(F)(F)F)c(Cl)cn2)s1 | – | – | 2.96 µM (active) | 18.7 µM (active) | 4.69 µM (active) | 16.6 µM (active) | 16.6 µM (active) |
| C[C@@H]1CCO[C@H]2Cn3cc(C(=O)NCc4ccc(F)cc4F)c(=O)c(O)c3C(=O)N12 | – | – | inactive | 23.5 µM (active) | – | 23.5 µM (active) | 20.9 µM (active) |
| CNC(=O)c1ccc2c(C(=Nc3cccc(CN(C)C)c3)c3ccccc3)c(O)[nH]c2c1 | – | 14.8 µM (active) | – | – | inactive | 4.18 µM (active) | – |
